Details in all cases: mRNA level, 48 h; actives raise or lower the signal
Read-out in experiment [1]: Glutathione S-Transferase (GSTA2), GSTA2 (gene 2939)
The experiment can be described thus: LTEA_HepaRG_GSTA2: Life Technologies and Expression Analysis (LTEA) Assay for Glutathione S-Transferase (GSTA2) using HepaRG (AID 2283497). The method, boiled down:
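Differentiated human HepaRG cells were exposed in duplicate for 48 h in serum-free induction medium, 8 points from 100 uM top in half-log steps, 0.5% DMSO. GSTA2 mRNA was measured by TaqMan qRT-PCR, normalized to ACTB, GAPDH and POLR2A; bidirectional fit versus DMSO.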

Read-out in experiment [2]: Glutamate-cysteine ligase catalytic (GCLC), GCLC (gene 2729)
The experiment can be described thus: LTEA_HepaRG_GCLC: Life Technologies and Expression Analysis (LTEA) Assay for Glutamate-cysteine ligase catalytic (GCLC) using HepaRG (AID 2283498). The method, boiled down: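 Differentiated HepaRG cells exposed 48 h in serum-free induction medium, eight-point half-log series topping at 100 uM in 0.5% DMSO, duplicates. GCLC mRNA by qRT-PCR normalized to ACTB, GAPDH and POLR2A, fitted bidirectionally versus DMSO.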

Read-out in experiment [3]: growth arrest and DNA damage 45 (GADD45G), GADD45G (gene 10912)
Kind of experiment: LTEA_HepaRG_GADD45G: Life Technologies and Expression Analysis (LTEA) Assay for growth arrest and DNA damage 45 (GADD45G) using HepaRG (AID 2283499). The procedure, abridged:
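Differentiated human HepaRG cells, 48 h post-plating, exposed 48 h in serum-free induction medium to 8 half-log concentrations (top 100 uM, 0.5% DMSO) in duplicate. GADD45G mRNA measured by Fluidigm TaqMan qRT-PCR, normalized to ACTB, GAPDH, POLR2A; bidirectional fit versus DMSO.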

Read-out in experiment [4]: Glutamate-cysteine ligase regulatory (GCLM), GCLM (gene 2730)
The experiment can be described thus: LTEA_HepaRG_GCLM: Life Technologies and Expression Analysis (LTEA) Assay for Glutamate-cysteine ligase regulatory (GCLM) using HepaRG (AID 2283500). The procedure, abridged:
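Differentiated HepaRG cells exposed 48 h in serum-free induction medium to eight half-log concentrations up to 100 uM (0.5% DMSO). GCLM mRNA by TaqMan qRT-PCR, normalized to ACTB, GAPDH and POLR2A; bidirectional fit versus DMSO.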

Read-out in experiment [5]: Glutathione S-transferase M3 (GSTM3), GSTM3 (gene 2947)
The experiment can be described thus: LTEA_HepaRG_GSTM3: Life Technologies and Expression Analysis (LTEA) Assay for Glutathione S-transferase M3 (GSTM3) using HepaRG (AID 2283501). The procedure, abridged: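 Differentiated human HepaRG cells were exposed in duplicate for 48 h in serum-free induction medium, 8 points from 100 uM top in half-log steps, 0.5% DMSO. GSTM3 mRNA was measured by TaqMan qRT-PCR, normalized to ACTB, GAPDH and POLR2A; bidirectional fit versus DMSO.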

Read-out in experiment [6]: Heat shock 70 kDa protein 1 (HSPA1A), gene 3303
The experiment can be described thus: LTEA_HepaRG_HSPA1A: Life Technologies and Expression Analysis (LTEA) Assay for Heat shock 70 kDa protein 1 (HSPA1A) using HepaRG (AID 2283502). The procedure, abridged: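 Human HepaRG cells in serum-free induction medium were exposed in duplicate for 48 h to 8 half-log concentrations, highest 100 uM, in 0.5% DMSO. HSPA1A mRNA read by TaqMan qRT-PCR, normalized to ACTB, GAPDH, POLR2A, fitted bidirectionally against DMSO.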

Read-out in experiment [7]: Hypoxia-inducible factor 1-alpha (Homo sapiens) (UniProt Q16665)
Kind of experiment: LTEA_HepaRG_HIF1A: Life Technologies and Expression Analysis (LTEA) Assay for Hypoxia-inducible factor 1 (HIF1A) Trancription factor using HepaRG (AID 2283503). The procedure, abridged:
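Differentiated HepaRG cells in serum-free induction medium exposed 48 h, in duplicate, to 8-point half-log series from 100 uM in 0.5% DMSO. HIF1A mRNA measured by TaqMan qRT-PCR, normalized to ACTB/GAPDH/POLR2A, fitted bidirectionally versus DMSO.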

Read-out in experiment [8]: 3-Hydroxy-3-Methylglutaryl-CoA Synthase 2 (HMGCS2), HMGCS2 (gene 3158)
Kind of experiment: LTEA_HepaRG_HMGCS2: Life Technologies and Expression Analysis (LTEA) Assay for 3-Hydroxy-3-Methylglutaryl-CoA Synthase 2 (HMGCS2) using HepaRG (AID 2283504). The method, boiled down: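 Human HepaRG cells in serum-free induction medium were exposed in duplicate for 48 h to 8-point half-log series from 100 uM top in 0.5% DMSO. HMGCS2 mRNA measured by TaqMan qRT-PCR, normalised to ACTB, GAPDH, POLR2A; bidirectional fit versus DMSO.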

Read-out in another experiment: HGF (gene 3082)
Kind of experiment: LTEA_HepaRG_HGF: Life Technologies and Expression Analysis (LTEA) Assay for Hepatocyte Growth Facto (HGF) using HepaRG (AID 2283505). The method, boiled down: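 Differentiated HepaRG cells in serum-free induction medium exposed 48 h in duplicate, 8 half-log concentrations from 100 uM in 0.5% DMSO. HGF mRNA by qRT-PCR, normalised to ACTB, GAPDH, POLR2A; bidirectional fitting.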

Read-out in experiment [9]: Insulin Like Growth Factor 1 (IGF1), IGF1 (gene 3479)
Kind of experiment: LTEA_HepaRG_IGF1: Life Technologies and Expression Analysis (LTEA) Assay for Insulin Like Growth Factor 1 (IGF1) using HepaRG (AID 2283506). The method, boiled down: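 Differentiated HepaRG cells in serum-free induction medium, exposed 48 h in duplicate to 8 half-log concentrations up to 100 uM in 0.5% DMSO. IGF1 mRNA by Fluidigm qRT-PCR, normalised to ACTB, GAPDH and POLR2A.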

Read-out in experiment [10]: Intercellular Adhesion Molecule 1 (ICAM1), ICAM1 (gene 3383)
The experiment can be described thus: LTEA_HepaRG_ICAM1: Life Technologies and Expression Analysis (LTEA) Assay for Intercellular Adhesion Molecule 1 (ICAM1) using HepaRG (AID 2283507). The method, boiled down:
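Differentiated human HepaRG cells in serum-free induction medium exposed 48 h in duplicate to 8 half-log concentrations (top 100 uM, 0.5% DMSO). ICAM1 mRNA quantified by TaqMan qRT-PCR, normalized to ACTB, GAPDH and POLR2A; bidirectional fitting versus DMSO.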

Read-out in experiment [11]: Insulin-like growth factor-binding protein 1 (IGFBP1), IGFBP1 (gene 3484)
The experiment can be described thus: LTEA_HepaRG_IGFBP1: Life Technologies and Expression Analysis (LTEA) Assay for Insulin-like growth factor-binding protein 1 (IGFBP1) using HepaRG (AID 2283508). The procedure, abridged:
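HepaRG cells, plated 48 h then switched to serum-free induction medium, exposed in duplicate for 48 h to 8-point half-log series from 100 uM in 0.5% DMSO. mRNA measured by qRT-PCR, normalized to ACTB/GAPDH/POLR2A; bidirectional fit versus DMSO.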

Read-out in experiment [12]: Interleukin 6 (IL6), IL6 (gene 3569)
The experiment can be described thus: LTEA_HepaRG_IL6: Life Technologies and Expression Analysis (LTEA) Assay for Interleukin 6 (IL6) using HepaRG (AID 2283509). The procedure, abridged:
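HepaRG cells exposed in duplicate for 48 h to eight half-log concentrations, top 100 uM, in 0.5% DMSO serum-free induction medium. mRNA measured by qRT-PCR, normalized to ACTB, GAPDH and POLR2A. Bidirectional fit versus DMSO.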

Read-out in experiment [13]: Interleukin 6 Receptor (IL6R), IL6R (gene 3570)
Kind of experiment: LTEA_HepaRG_IL6R: Life Technologies and Expression Analysis (LTEA) Assay for Interleukin 6 Receptor (IL6R) using HepaRG (AID 2283510).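 As to AC50: TaqMan qRT-PCR signal normalized to ACTB GAPDH and POLR2A housekeeping genes.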 The procedure, abridged:
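Differentiated HepaRG cells, plated 48 h, then exposed in duplicate for 48 h in serum-free induction medium to 8 half-log concentrations (top 100 uM, 0.5% DMSO). IL6R mRNA measured by TaqMan qRT-PCR, normalized to ACTB/GAPDH/POLR2A; bidirectional fit vs DMSO.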

Read-out in experiment [14]: Potassium channel subfamily K member 1 (KCNK1), KCNK1 (gene 3775)
Kind of experiment: LTEA_HepaRG_KCNK1: Life Technologies and Expression Analysis (LTEA) Assay for Potassium channel subfamily K member 1 (KCNK1) using HepaRG (AID 2283511). The procedure, abridged:
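Differentiated HepaRG cells, 48 h exposure in serum-free induction medium with 0.5% DMSO; 8 concentrations, half-log from 100 uM, duplicate. KCNK1 mRNA by qRT-PCR, normalized to ACTB, GAPDH, POLR2A; bidirectional fit vs DMSO.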

Read-out in experiment [15]: Keratin 19 (KRT19), KRT19 (gene 3880)
The experiment can be described thus: LTEA_HepaRG_KRT19: Life Technologies and Expression Analysis (LTEA) Assay for Keratin 19 (KRT19) using HepaRG (AID 2283512). The procedure, abridged: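 Differentiated HepaRG cells in serum-free induction medium, exposed 48 h in duplicate to 8 half-log concentrations up to 100 uM in 0.5% DMSO. KRT19 mRNA by qRT-PCR, normalized to ACTB, GAPDH, POLR2A; bidirectional fit vs DMSO.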

Read-out in experiment [16]: JUN Transcription Factor, JUN (gene 3725)
Kind of experiment: LTEA_HepaRG_JUN: Life Technologies and Expression Analysis (LTEA) Assay for JUN Transcription Factor using HepaRG (AID 2283513). The method, boiled down: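 HepaRG cells, 48 h post-plating, exposed 48 h in serum-free induction medium to 8-point half-log series (top 100 uM, 0.5% DMSO), duplicate; mRNA by qRT-PCR (TaqMan, Fluidigm), normalized to ACTB/GAPDH/POLR2A; bidirectional fit vs DMSO.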

Read-out in experiment [17]: Lipase C (LIPC), LIPC (gene 3990)
The experiment can be described thus: LTEA_HepaRG_LIPC: Life Technologies and Expression Analysis (LTEA) Assay for Lipase C (LIPC) using HepaRG (AID 2283514). The procedure, abridged: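 HepaRG cells, 48 h after plating, treated in duplicate for 48 h in serum-free induction medium over 8 half-log concentrations from 100 uM, 0.5% DMSO. LIPC mRNA by TaqMan qRT-PCR normalized to ACTB/GAPDH/POLR2A; bidirectional fit versus DMSO.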

Read-out in experiment [18]: Lipoprotein lipase (LPL), LPL (gene 4023)
The experiment can be described thus: LTEA_HepaRG_LPL: Life Technologies and Expression Analysis (LTEA) Assay for Lipoprotein lipase (LPL) using HepaRG (AID 2283515). The procedure, abridged:
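Differentiated HepaRG cells, plated 48 h, then exposed 48 h in serum-free induction medium to 8 concentrations (top 100 uM, half-log steps) in 0.5% DMSO, duplicate. LPL mRNA measured by qRT-PCR, normalized to ACTB, GAPDH and POLR2A.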

Read-out in experiment [19]: MicroRNA 122 (MIR122), gene 406906
Kind of experiment: LTEA_HepaRG_MIR122: Life Technologies and Expression Analysis (LTEA) Assay for MicroRNA 122 (MIR122) using HepaRG (AID 2283516). Also: the transcript read is the microRNA miR-122. The method, boiled down: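 Differentiated human HepaRG cells in serum-free induction medium exposed 48 h to 8 half-log concentrations from 100 uM in 0.5% DMSO, duplicate. MIR122 quantified by Fluidigm TaqMan qRT-PCR, normalised to ACTB, GAPDH, POLR2A; fold change fitted bidirectionally versus DMSO.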

Active and inactive are the calls of the source. The calls were made as follows: active = hit-call score of the fitted dose curve at least 0.9, where 1 is the maximum; inactive = score below 0.9.

Sequence of Hypoxia-inducible factor 1-alpha (Homo sapiens) (Q16665 whole entry, looked up): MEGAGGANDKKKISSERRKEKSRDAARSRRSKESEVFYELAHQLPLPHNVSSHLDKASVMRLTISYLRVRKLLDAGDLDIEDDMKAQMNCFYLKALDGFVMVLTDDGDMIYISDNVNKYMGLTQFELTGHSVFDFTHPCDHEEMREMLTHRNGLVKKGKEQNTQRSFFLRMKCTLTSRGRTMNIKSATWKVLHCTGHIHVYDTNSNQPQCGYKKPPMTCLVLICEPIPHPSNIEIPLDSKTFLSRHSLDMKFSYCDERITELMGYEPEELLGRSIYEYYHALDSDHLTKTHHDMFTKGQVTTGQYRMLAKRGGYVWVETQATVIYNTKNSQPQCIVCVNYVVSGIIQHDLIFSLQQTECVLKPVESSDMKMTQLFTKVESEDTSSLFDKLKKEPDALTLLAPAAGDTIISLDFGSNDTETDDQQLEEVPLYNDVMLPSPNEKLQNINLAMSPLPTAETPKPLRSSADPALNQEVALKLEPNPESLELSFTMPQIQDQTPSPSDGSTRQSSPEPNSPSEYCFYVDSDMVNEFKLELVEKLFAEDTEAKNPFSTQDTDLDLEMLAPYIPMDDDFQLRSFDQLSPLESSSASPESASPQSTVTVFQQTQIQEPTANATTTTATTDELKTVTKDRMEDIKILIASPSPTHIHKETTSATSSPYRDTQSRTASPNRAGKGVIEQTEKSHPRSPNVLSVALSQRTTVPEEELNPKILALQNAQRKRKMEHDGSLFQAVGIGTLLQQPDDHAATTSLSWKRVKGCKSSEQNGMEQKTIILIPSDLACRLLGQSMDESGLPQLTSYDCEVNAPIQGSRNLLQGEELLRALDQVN

For `Cc1ccc(C(C)C)c(O)c1`, the molecule was called inactive in [1], in experiment [2], in experiment [3], in experiment [4], in experiment [5] and in experiment [6]. In addition, the outcome (in [7]; in experiment [8]; in the experiment with HGF (gene 3082); in [9]; in experiment [10]; in [11]) was inactive. In addition, the molecule was called inactive in [12], in [13], in experiment [14], in experiment [15], in experiment [16] and in experiment [17]. For the same molecule, in experiment [18], the result was inactive.

Turning to `CC(=O)C(C)=CC1C(C)=CCCC1(C)C` (stereo unspecified), the call in experiment [1], in [2], in experiment [3], in experiment [4], in experiment [5] and in [6] was inactive. The molecule was classed as inactive (in [7]; in [8]; with HGF (gene 3082); in [9]; in experiment [11]; in experiment [12]). Besides, the result in [13], in [14], in experiment [15], in experiment [16], in [17] and in experiment [18] was inactive. The molecule was classed as inactive in experiment [19].

As a reminder, the AC50 is the concentration at which the activity in the assay is half-maximal. As to `COc1ccc(S(=O)(=O)N2C(=O)[C@@](c3ccccc3OC)(N3C[C@H](O)C[C@H]3C(=O)N(C)C)c3cc(Cl)ccc32)c(OC)c1`, the AC50 in experiment [1] was 25 µM (active); in experiment [2] it was 13 µM (active); in experiment [3] it was 16.5 µM (active); in experiment [4] it was 78.6 µM (active); in experiment [5] it was 19.5 µM (active); in [6], 83 µM (active). Further, the AC50 in experiment [7] was 69.1 µM (active); in experiment [8] it was 15.8 µM (active); with HGF (gene 3082), 85.5 µM (active); in experiment [9], 81.9 µM (active); in experiment [11], 37.2 µM (active); in experiment [12], 58.2 µM (active). Besides, the AC50 in experiment [13] was 13.2 µM (active); in [14] it was 50 µM (active); in experiment [17], 15.8 µM (active); in experiment [18], 12.1 µM (active). Further, the molecule was classed as inactive in experiment [15] and in experiment [16].

Take `Nc1ccc2c(c1)C(=O)c1ccccc1C2=O`: the AC50 was 10.2 µM (active) in experiment [1]; 3.17 µM (active) in experiment [3]; 10.1 µM (active) in experiment [4]; 16.5 µM (active) in [8]; 13.2 µM (active) in experiment [11]; 9.08 µM (active) in experiment [15]. Besides, the half-maximal activity concentration (AC50) was 8.27 µM (active) in experiment [17], 2.09 µM (active) in [18] and 4.24 µM (active) in experiment [19]. In addition, the result (in experiment [2]; in experiment [5]; in [6]; in experiment [7]; with HGF (gene 3082); in experiment [9]) was inactive. In addition, the result in [10], in experiment [12], in [13], in experiment [14] and in experiment [16] was inactive.
